# Compound activity as filed in PubChem BioAssay.
# Vc quorum ag = inducers of Vibrio cholerae quorum light production without autoinducers, primary screen, BH1578 luxS cqsA deficient, single point | V. cholerae BH1578 lux reporter, luminescence, 6 h | activation, % at 18.7 µM | 350,000 compounds, 0.16% hits | AID 588436, 2011; in the data active = activation mostly above about 9.7%, no sharp cut-off; inconclusive = no clear call, values can overlap the other calls; inactive = mostly below about 3.7%
# BJeLR viability = MLPCN primary cell-based screen for lethality selective to Ras in HRASV12 cells; BJeLR (HRASV12) viability, CellTiter-Glo ATP luminescence, 48 h; 300,000 compounds, 0.17% hits; AID 1554, 2009; inhibition, % (concentration not given with the values); in the data active = inhibition above about 50%; inconclusive = no clear call, values can overlap the other calls
# Bead autofluor = counter-screen for toxin protease inhibitors: compound fluorescence; 360,000 compounds, 3.1% hits; AID 624483; fluorescence intensity (no concentration beside the values); compound autofluorescence counterscreen, microsphere flow cytometry; active compounds read high; in the data active = fluorescence intensity above about 16000; inconclusive = no clear call, values can overlap the other calls
# Anthrax LF inh2 = Bacillus anthracis LF protease inhibitors, primary screen, biochemical, multiplex microsphere, MLPCN library; multiplex microsphere protease cleavage assay; Lethal factor (Bacillus anthracis), P15917; 360,000 compounds, 0.12% hits; inhibition, % at 10 µM; also: plate controls were buffer without enzyme for full effect and enzyme alone for no effect
# BoNT A protease = BoNT/A light chain protease inhibitors, primary screen, biochemical, flow cytometry, MLPCN library | multiplex microsphere protease substrate cleavage | inhibition, % at 10 µM | 360,000 compounds, 0.17% hits; also: plate controls were buffer without enzyme for full effect and enzyme alone for no effect
# BoNT F protease = BoNT/F light chain protease inhibitors, primary screen, biochemical, flow cytometry, MLPCN library; Botulinum neurotoxin type F light chain protease (Clostridium botulinum); inhibition, % at 10 µM; 360,000 compounds, 0.22% hits; AID 588497, 2011; Multiplex microsphere protease cleavage assay; in the data active = inhibition above about 35%, passing the limit was not always enough; inconclusive = no clear call, values can overlap the other calls; also: plate controls were buffer without enzyme for full effect and enzyme alone for no effect
# The depositor's hits bear a star; i = inactive; u = inconclusive; x = not tested or not shown. Rows were chosen to be rich in hits. Some 3.7% of all compounds tested hit in one or more screens of this group. Rule as the data show it, unless noted: active = inhibition above about 30%; inconclusive = no clear call, values can overlap the other calls; inactive = below that.
SMILES,Vc quorum ag,BJeLR viability,Bead autofluor,Anthrax LF inh2,BoNT A protease,BoNT F protease
COc1ccc(NC(=O)CC2C(=O)N(CCc3ccccc3)C(=S)N2Cc2cccnc2)cc1 (stereo not given),i,1,20810*,0,-3,-6
CCCCn1nc(C(=O)NC2CCCCC2)c2ccccc2c1=O,i,x,2849,-1,0,-11
CN1CCN(S(=O)(=O)c2ccc(Cl)c(C(F)(F)F)c2)CC1,i,x,3630,4,0,4
COc1ccc(C(=O)Nc2ccccc2-c2nnn(CC(=O)Nc3ccc4c(c3)OCCO4)n2)cc1,i,-3,20699*,0,-1,-1
CC1(C(=O)NS(=O)(=O)C2CC2)CCN(C(=O)c2ccc(F)c(Cl)c2)C1 (stereo not given),i,x,3866,-3,0,3
Cc1cc(C)n2nc(CC(=O)NC3CCCCCC3)nc2n1,-4,-10,19846*,-2,-1,-4
CCOC(=O)C(C)n1cnc2c(nnn2Cc2ccc(C)cc2)c1=O (stereo not given),-2,-5,20875*,0,u,0
c1ccc(CCNc2c3c(nc4ncnn24)CCC3)cc1,0,1,22631*,-7,2,0
Cc1ccccc1NC(=O)c1cccc(S(C)(=O)=O)c1,-1,11,4707,-2,-1,3
COC(=O)CN(n1cnnc1)S(=O)(=O)c1ccccc1,-6,-6,22038*,-6,2,4
CCc1ccc2c(F)cccc2n1,x,x,5432,-7,0,-7
COc1cc2cc(C(c3nnnn3C(C)(C)C)N3CCc4ccccc4C3)c(=O)[nH]c2cc1OC (stereo not given),i,-2,6554,-1,2,-1
Cc1ccc(-c2nc3ccc(Br)cn3c2Cc2ccsc2)cc1,x,x,5688,10,19,-20
CN(CCCNC(=O)C1CCC(=O)N1Cc1ccccc1Cl)c1ccccc1 (stereo not given),-1,-6,16389*,-1,1,1
COc1cccc(C(C)(O)c2nc(-c3cccc(C#N)c3)cs2)c1 (stereo not given),i,x,2928,2,0,-1
CCCCNC(=O)C[C@@H]1C[C@@]2(C(=O)OC)CCCCC=C2N(Cc2ccccc2)C1=O,x,x,5653,-2,0,4
O=C(Nc1ccccn1)C(c1ccccc1)c1ccccc1,-6,x,4033,-10,0,14
C[C@H](CO)N1C[C@H](C)[C@@H](CN(C)S(=O)(=O)c2cn(C)cn2)OCc2cn(nn2)CCCC1=O,-1,x,3792,5,-1,-3
O=C(CN1C(=O)C2CC=CCC2C1=O)Nc1nc(-c2ccc(F)c(F)c2)cs1 (stereo not given),i,x,4087,-1,0,-2
COc1ccccc1NC(=O)CN(C)S(=O)(=O)c1cccc2cccnc12,0,-2,5180,0,1,5
Cc1cccc(Cl)c1NC(=O)NCCCN1CCCCC1C (stereo not given),x,x,4370,-19,0,-7
COc1cc(CNc2ncnc3c2ncn3[C@H]2CN(Cc3ccccc3)C[C@@H](COC(C)=O)O2)cc(OC)c1OC,i,x,2987,-4,0,2
N#Cc1ccsc1NC(=O)c1ccc2ncsc2c1,i,x,3982,-11,0,1
c1ccc2sc(-n3cc(C4CCCCC4)nn3)nc2c1,x,x,5956,4,0,9
COc1cc(NC2c3ncccc3C(=O)N2Cc2ccco2)cc(OC)c1 (stereo not given),i,3,20554*,-9,0,-4
CCCC(=O)Nc1ccc(C(=O)NNC(=O)c2cccs2)cc1,0,5,22535*,-2,3,3
CCOC(=O)c1nnn(-c2nonc2N)c1CSc1ccccc1,i,1,22923*,-1,1,4
